SMILES strings stand for the structures. Compounds without any hit were thinned out: in the full panel of roughly 83,000, 20% have a hit.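 Results are percent growth after 48 hours of single-concentration exposure. 100 means growth as in untreated cells, lower positive values show inhibition; negative values down to -100 show cell death.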 Unmarked numbers belong to inactive results. Calls of active or inactive are those of the source. How the source made its calls: active means growth percent below 10; inactive means the rest.

Drawing on PubChem BioAssay (NCI), this text covers growth for 14 compounds.

Among the test systems are NCI-H23 lung; NCI-H226 lung; NCI-H322M lung; HOP-62 NSCLC; NCI-H460 lung; HOP-92 NSCLC; A549/ATCC NSCLC; 786-0 renal; COLO 205 colon; NCI-H522 lung.
Holding throughout (assay): NCI-60 one-dose screen, 48 h (100 = growth as untreated, 0 = no growth, -100 = all killed)
What all share (conditions): 10 µM unless noted

Take `CCN1CCC[C@H]1c1cc(O)c2c(c1OC)C[C@H]1C[C@H]3[C@H](N)C(=O)C(C(N)=O)=C(O)[C@@]3(O)C(=O)C1=C2O`: the growth is -16.7% (active) in the experiment with NCI-H23 lung; 1.47% (active) in the experiment on NCI-H226 lung; -2.43% (active) in the experiment on NCI-H322M lung; -12% (active) in the experiment on HOP-62 NSCLC; 2.84% (active) in the experiment on NCI-H460 lung; -3.43% (active) in the experiment with HOP-92 NSCLC. Also, the growth was 6.12% (active) in the experiment with A549/ATCC NSCLC, 3.89% (active) in the experiment with 786-0 renal and -18.7% (active) with COLO 205 colon.
As to `CS(=O)(=O)O[C@@H]1C(=O)N(c2cc3c4ccccc4ccc3c3ccccc23)[C@H]1c1ccc(F)cn1`, the growth with NCI-H23 lung was 49.5%; in the experiment with NCI-H226 lung, 63.2%; with NCI-H322M lung, 67%; with HOP-62 NSCLC, 35.2%; in the experiment with NCI-H460 lung it was 16.4%; in the experiment on HOP-92 NSCLC, 57%. Besides, the growth in the experiment with A549/ATCC NSCLC is 47.1%; with 786-0 renal it was 26.2%; with COLO 205 colon, 48.4%.
In the case of `COc1ccc(C2=NN(c3ccc(S(N)(=O)=O)cc3)C(c3ccc(Cl)cc3)C2)c(O)c1` (centres undefined), the growth with NCI-H23 lung was 63.7%; in the experiment with NCI-H226 lung it was 84.6%; in the experiment with NCI-H322M lung it was 71.6%; in the experiment with HOP-62 NSCLC, 90.2%; in the experiment with HOP-92 NSCLC it was 58.6%; in the experiment on NCI-H522 lung, 48.8%. Moreover, the growth in the experiment on A549/ATCC NSCLC is 33%; in the experiment with 786-0 renal it was 67.1%; in the experiment on COLO 205 colon, 69.7%.
`COc1cc(C2=NN(c3ccccc3)C(c3cccc(Nc4ccnc5cc(C(F)(F)F)ccc45)c3)C2)cc(OC)c1OC` (centres undefined): the growth is 79.1% in the experiment on NCI-H23 lung; 83.6% with NCI-H226 lung; 85.6% with NCI-H322M lung; 88.8% with HOP-62 NSCLC; 73.4% with HOP-92 NSCLC; 86.5% in the experiment with A549/ATCC NSCLC. Further, the values for the growth with 786-0 renal and with COLO 205 colon were 101% and 86.7%, respectively.
For `CC(=O)Oc1ccc(O)cc1`, the growth in the experiment on NCI-H23 lung is 95.2%; in the experiment on NCI-H226 lung it was 106%; in the experiment on NCI-H322M lung, 97.2%; with HOP-62 NSCLC, 113%; in the experiment on HOP-92 NSCLC, 98.3%; in the experiment with NCI-H522 lung, 33.3%. Besides, the growth with A549/ATCC NSCLC is 91.6%; in the experiment on 786-0 renal, 110%; with COLO 205 colon, 120%.
For `COc1cc(C2=NN(C=O)C(c3cccc(Nc4ccnc5cc(C(F)(F)F)ccc45)c3)C2)cc(OC)c1OC` (centres undefined), the growth with NCI-H23 lung was 59.9%; in the experiment on NCI-H226 lung, 64.3%; with NCI-H322M lung, 66.2%; in the experiment on HOP-62 NSCLC it was 70.1%; in the experiment with HOP-92 NSCLC it was 29.1%; with A549/ATCC NSCLC, 49%. For the same compound, the growth in the experiment with 786-0 renal was 63.3%; with COLO 205 colon it was 56.8%.
On to `O=C1CCC23OC(C(O)c4ccccc4N12)C1C(Br)=NOC13` (centres undefined), for which the growth was 99.1% with NCI-H23 lung; 110% in the experiment on NCI-H226 lung; 107% with NCI-H322M lung; 96.8% with HOP-62 NSCLC; 109% with HOP-92 NSCLC; 99.9% with NCI-H522 lung. Besides, the values for the growth with A549/ATCC NSCLC, in the experiment with 786-0 renal and with COLO 205 colon were 99.7%, 94.6% and 108%, respectively.
In the case of `Nc1ccc(C2=NN(C(=O)c3cc(-c4ccc(Cl)cc4)nc4ccccc34)C(c3ccccc3)C2)cc1` (centres undefined), the growth is 43.6% in the experiment with NCI-H23 lung; 53% with NCI-H226 lung; 45.7% with NCI-H322M lung; 35.4% with HOP-62 NSCLC; 50.9% with HOP-92 NSCLC; 24% with NCI-H522 lung. Further, the results for the growth in the experiment on A549/ATCC NSCLC, in the experiment on 786-0 renal and in the experiment on COLO 205 colon were 40.7%, 21.7% and 30%, respectively.
Take `CC(C)NS(=O)(=O)c1cccc(-c2ccc3c(=O)n(CCCN)c4c(c3c2)C(=O)c2ccccc2-4)c1`: the growth in the experiment on NCI-H23 lung is 93.4%; in the experiment on NCI-H226 lung, 93.4%; with NCI-H322M lung it was 115%; with HOP-62 NSCLC it was 91.9%; in the experiment with HOP-92 NSCLC, 105%; in the experiment with NCI-H522 lung, 85.3%. Moreover, the figures for the growth in the experiment on A549/ATCC NSCLC, with 786-0 renal and in the experiment with COLO 205 colon were 102%, 98% and 106%, respectively.
On to `CCC1S/C(=N\N=C(/C)c2ccc[nH]2)N(c2ccccc2)C1=O` (centres undefined), for which the growth in the experiment on NCI-H23 lung was 98.8%; in the experiment on NCI-H226 lung it was 132%; in the experiment on NCI-H322M lung it was 90.8%; in the experiment with HOP-62 NSCLC, 108%; in the experiment on HOP-92 NSCLC it was 70.5%; in the experiment on NCI-H522 lung, 27.2%. Also, the results for the growth in the experiment on A549/ATCC NSCLC, with 786-0 renal and with COLO 205 colon were 82.6%, 117% and 127%, respectively.
Turning to `CCCn1c(N)c(C(N)=O)sc1=S`, the growth in the experiment with NCI-H23 lung is 105%; with NCI-H226 lung, 103%; with NCI-H322M lung, 101%; with HOP-62 NSCLC, 98.9%; in the experiment with HOP-92 NSCLC, 89.5%; in the experiment on NCI-H522 lung it was 94.5%. The growth with A549/ATCC NSCLC is 112%; in the experiment with 786-0 renal, 103%; in the experiment on COLO 205 colon, 118%.
In the case of `NS(=O)(=O)c1ccc(-n2ncc(NC(=O)Nc3ccc(S(=O)(=O)Nc4nccs4)cc3)c2-c2ccccc2)cc1`, the growth with NCI-H23 lung is 106%; with NCI-H226 lung, 104%; with NCI-H322M lung, 106%; in the experiment with HOP-62 NSCLC it was 94.4%; in the experiment with HOP-92 NSCLC, 106%; with NCI-H522 lung it was 98.4%. For the same compound, the growth is 98.5% in the experiment on A549/ATCC NSCLC, 95.6% in the experiment on 786-0 renal and 108% in the experiment on COLO 205 colon.
Turning to `CC(=O)c1cnc(-c2ccccc2)nc1CBr`, the growth in the experiment on NCI-H23 lung was 87.7%; in the experiment on NCI-H226 lung, 92.1%; in the experiment on NCI-H322M lung, 102%; with HOP-62 NSCLC, 94.3%; with HOP-92 NSCLC, 58.7%; in the experiment on NCI-H522 lung, -23.4% (active). The growth in the experiment on A549/ATCC NSCLC was 99%; with 786-0 renal it was 86.3%; in the experiment with COLO 205 colon it was 36.9%.
With `c1ccc(Sc2ncccn2)nc1`, the growth in the experiment with NCI-H23 lung is 93%; in the experiment on NCI-H226 lung, 92.2%; in the experiment on NCI-H322M lung, 111%; in the experiment with HOP-62 NSCLC, 100%; in the experiment with HOP-92 NSCLC, 89%; in the experiment with NCI-H522 lung it was 91.6%. Besides, the growth was 103% in the experiment on A549/ATCC NSCLC, 103% in the experiment with 786-0 renal and 116% in the experiment on COLO 205 colon.
